We go through 89 compounds from PubChem BioAssay AID588689 (Southern Research Specialized Biocontainment Screening …, 2011).

The campaign covered roughly 340,000 compounds. About 1,000 (0.29%) were called active. No stated cut-off is given here; in the data, inconclusive means inhibition above about 29% without an active follow-up result; inactive means below that. A selection follows. Measured potencies and affinities stand elsewhere.

In the assay the target is Genome polyprotein (Dengue virus type 2 (strain 16681-PDK53)) (UniProt P29991). The assay can be described thus: Dengue-2 NS5 methyltransferase inhibitors, primary screen, biochemical, confirmation dose response (AID 588689). Conditions: Dengue-2 NS5 methyltransferase capping enzyme assay, at 25 µM, stronger effect = higher value.
Chain of Genome polyprotein (Dengue virus type 2 (strain 16681-PDK53)) (P29991 whole entry, looked up): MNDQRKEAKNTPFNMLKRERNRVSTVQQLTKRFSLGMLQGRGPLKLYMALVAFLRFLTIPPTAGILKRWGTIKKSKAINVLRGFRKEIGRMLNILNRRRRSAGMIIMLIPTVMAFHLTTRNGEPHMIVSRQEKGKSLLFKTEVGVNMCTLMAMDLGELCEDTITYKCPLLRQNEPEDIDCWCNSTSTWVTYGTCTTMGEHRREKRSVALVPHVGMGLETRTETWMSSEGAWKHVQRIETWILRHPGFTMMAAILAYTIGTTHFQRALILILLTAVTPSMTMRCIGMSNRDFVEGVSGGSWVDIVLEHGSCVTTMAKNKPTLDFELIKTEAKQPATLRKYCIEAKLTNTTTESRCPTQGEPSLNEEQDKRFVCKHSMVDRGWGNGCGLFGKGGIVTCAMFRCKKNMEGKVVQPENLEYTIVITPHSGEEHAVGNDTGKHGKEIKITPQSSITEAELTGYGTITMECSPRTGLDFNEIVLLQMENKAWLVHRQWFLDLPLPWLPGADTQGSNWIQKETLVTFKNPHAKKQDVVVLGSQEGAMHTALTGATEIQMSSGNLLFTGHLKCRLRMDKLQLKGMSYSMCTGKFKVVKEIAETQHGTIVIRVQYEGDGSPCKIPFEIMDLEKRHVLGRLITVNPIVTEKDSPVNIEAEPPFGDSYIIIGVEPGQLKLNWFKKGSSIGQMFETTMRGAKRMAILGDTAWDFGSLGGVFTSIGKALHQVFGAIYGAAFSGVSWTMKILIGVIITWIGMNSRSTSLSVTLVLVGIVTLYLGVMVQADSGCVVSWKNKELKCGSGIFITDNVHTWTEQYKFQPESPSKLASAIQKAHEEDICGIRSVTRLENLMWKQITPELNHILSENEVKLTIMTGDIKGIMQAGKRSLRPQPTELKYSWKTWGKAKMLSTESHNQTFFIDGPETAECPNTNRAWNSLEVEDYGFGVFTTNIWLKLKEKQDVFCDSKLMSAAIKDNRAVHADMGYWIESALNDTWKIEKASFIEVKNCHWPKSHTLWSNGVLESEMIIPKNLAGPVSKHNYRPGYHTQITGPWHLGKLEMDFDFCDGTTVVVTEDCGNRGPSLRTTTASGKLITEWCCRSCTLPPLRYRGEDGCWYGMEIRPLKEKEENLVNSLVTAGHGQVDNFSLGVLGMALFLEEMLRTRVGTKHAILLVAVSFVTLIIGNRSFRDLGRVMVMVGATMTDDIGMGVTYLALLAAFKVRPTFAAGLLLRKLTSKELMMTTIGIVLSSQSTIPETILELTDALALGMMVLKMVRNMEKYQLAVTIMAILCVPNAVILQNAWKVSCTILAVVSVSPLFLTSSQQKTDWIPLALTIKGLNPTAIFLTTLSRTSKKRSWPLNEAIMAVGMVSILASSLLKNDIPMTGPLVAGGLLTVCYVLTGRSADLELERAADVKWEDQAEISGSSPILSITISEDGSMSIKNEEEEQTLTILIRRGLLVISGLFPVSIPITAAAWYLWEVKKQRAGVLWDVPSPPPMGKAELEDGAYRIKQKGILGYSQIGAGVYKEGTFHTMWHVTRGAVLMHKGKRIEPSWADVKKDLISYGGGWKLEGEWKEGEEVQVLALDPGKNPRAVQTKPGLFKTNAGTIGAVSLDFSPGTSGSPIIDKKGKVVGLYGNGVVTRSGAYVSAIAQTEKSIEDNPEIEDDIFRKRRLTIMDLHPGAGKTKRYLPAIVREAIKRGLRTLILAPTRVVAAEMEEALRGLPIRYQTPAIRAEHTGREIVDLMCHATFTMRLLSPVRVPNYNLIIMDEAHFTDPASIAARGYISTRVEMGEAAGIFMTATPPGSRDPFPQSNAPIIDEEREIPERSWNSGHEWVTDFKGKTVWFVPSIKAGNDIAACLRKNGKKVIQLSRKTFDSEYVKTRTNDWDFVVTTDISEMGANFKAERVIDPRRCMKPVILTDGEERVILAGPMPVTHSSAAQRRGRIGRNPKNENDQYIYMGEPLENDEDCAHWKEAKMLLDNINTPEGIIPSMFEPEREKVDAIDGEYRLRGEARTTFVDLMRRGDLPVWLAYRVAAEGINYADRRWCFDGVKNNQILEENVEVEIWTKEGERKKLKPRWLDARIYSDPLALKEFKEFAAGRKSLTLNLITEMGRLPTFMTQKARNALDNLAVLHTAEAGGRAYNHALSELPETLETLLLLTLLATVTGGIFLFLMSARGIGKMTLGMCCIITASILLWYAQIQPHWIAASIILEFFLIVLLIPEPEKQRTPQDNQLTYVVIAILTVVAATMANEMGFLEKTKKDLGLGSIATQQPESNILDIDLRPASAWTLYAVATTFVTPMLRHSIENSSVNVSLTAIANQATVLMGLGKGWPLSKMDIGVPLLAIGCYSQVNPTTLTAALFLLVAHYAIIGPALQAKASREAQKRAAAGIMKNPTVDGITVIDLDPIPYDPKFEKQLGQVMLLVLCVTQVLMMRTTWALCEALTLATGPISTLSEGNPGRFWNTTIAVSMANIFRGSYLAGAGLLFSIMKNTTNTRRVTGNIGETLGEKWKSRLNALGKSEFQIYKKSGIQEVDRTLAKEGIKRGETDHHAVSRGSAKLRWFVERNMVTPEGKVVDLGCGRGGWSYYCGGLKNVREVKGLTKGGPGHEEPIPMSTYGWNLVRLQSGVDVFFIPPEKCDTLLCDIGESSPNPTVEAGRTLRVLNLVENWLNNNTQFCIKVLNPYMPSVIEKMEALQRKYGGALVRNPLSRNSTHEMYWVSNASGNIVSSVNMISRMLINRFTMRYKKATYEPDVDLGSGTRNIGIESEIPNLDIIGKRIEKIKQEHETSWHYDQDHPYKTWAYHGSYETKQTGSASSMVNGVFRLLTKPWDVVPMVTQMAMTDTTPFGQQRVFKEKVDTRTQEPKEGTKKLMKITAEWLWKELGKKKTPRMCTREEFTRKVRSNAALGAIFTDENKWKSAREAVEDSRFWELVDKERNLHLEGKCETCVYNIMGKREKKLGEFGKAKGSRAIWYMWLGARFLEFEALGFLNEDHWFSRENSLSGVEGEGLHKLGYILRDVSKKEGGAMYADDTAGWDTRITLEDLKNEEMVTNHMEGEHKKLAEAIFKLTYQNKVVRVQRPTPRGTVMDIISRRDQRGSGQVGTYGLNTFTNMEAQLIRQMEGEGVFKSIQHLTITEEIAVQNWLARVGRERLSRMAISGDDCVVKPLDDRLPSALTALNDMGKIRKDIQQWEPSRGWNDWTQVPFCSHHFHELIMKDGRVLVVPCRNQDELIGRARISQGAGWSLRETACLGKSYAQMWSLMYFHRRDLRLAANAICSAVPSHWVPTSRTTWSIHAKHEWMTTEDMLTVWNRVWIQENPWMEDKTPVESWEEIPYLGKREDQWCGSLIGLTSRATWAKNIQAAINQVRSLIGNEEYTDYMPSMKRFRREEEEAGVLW

On to `CCN1CCCC(NC(=O)c2cc([N+](=O)[O-])ccc2OC)C1` (stereo not given), for which the inhibition was -5.8% (inactive).

`O=C(CSc1ccccc1)N1CCCC(N2CCN(c3ccc(F)cc3)CC2)C1` (stereo not given): the inhibition is 1.77% (inactive).

Turning to `Nn1c(Cc2ccccc2F)nnc1SCC(=O)Nc1cccc(S(=O)(=O)NC2=NCCCCC2)c1`, the inhibition is -0.76% (inactive).

In the case of `COc1ccc(CNS(=O)(=O)NCc2ccc(C)cc2)cc1OC`, the inhibition was -10.9% (inactive).

Turning to `COCCNC(=O)C1CC2Cn3c(nc4cc5ccccc5cc43)C2N1C` (stereo not given), the inhibition is -1.6% (inactive).

Consider `C=C(C)C(=O)NNc1ccccc1`, for which the inhibition is 0% (inactive).

Regarding `O=C(Cc1ccc(Cl)cc1)N/N=C/c1ccncc1`, the inhibition was -1.47% (inactive).

On to `Cc1noc(C)c1COc1ccc(C(=O)OCC(=O)Nc2cccc(S(=O)(=O)N3CCOCC3)c2)cc1`, for which the inhibition was 0.96% (inactive).

Consider `O=C(O)c1ccccc1/C=N/NC(=O)C1CCCC1`, for which the inhibition is -8.46% (inactive).

Consider `COc1cc(/C=C2/SC(=S)NC2=O)ccc1OS(=O)(=O)c1ccc(C)cc1`, for which the inhibition is 9.96% (inactive).

In the case of `CCOc1ccc(/C=C2\SC(=S)N(Nc3ccccc3)C2=O)cc1OC`, the inhibition was 8.01% (inactive).

With `COc1cc(/C=C2\SC(=S)N(CC(=O)O)C2=O)ccc1OS(=O)(=O)c1ccc(C)cc1`, the inhibition was 22.7% (inactive).

On to `COc1ccc(/C=C2/SC(=O)N(NS(=O)(=O)c3ccccc3)C2=S)cc1OC`, for which the inhibition was 15.7% (inactive).

As to `CCOc1ccc(/C=N/NS(=O)(=O)c2ccc(C)cc2)cc1OC`, the inhibition is -1.16% (inactive).

As for `COc1ccc(OC)c(/C=C2\SC(=S)N(NS(=O)(=O)c3ccc(C)cc3)C2=O)c1`, the inhibition was 40.5% (inactive).

Regarding `O=C1[C@H]2[C@@H](c3ccccc3)N[C@]3(CCCN(Cc4ccc(Cl)cc4)C3=O)[C@H]2C(=O)N1Cc1ccccc1`, the inhibition is -4.41% (inactive).

In the case of `CC(=O)C1N=NCC1c1ccccc1` (stereo not given), the inhibition was 0.78% (inactive).

For the compound `O=C(CSc1ccc(-c2ccc(F)cc2)nn1)NC1CCCCC1`, the inhibition is -4.13% (inactive).

Take `COCc1cc(=O)n2[nH]c(C)cc2n1`: the inhibition was -5.47% (inactive).

`CC1CCN(S(=O)(=O)c2ccc3[nH]c(=O)[nH]c3c2)CC1`: the inhibition was -10.8% (inactive).

For `COc1ccc(C(=O)/C=C/c2ccsc2)cc1CSCC(=O)O`, the inhibition was 6.74% (inactive).

With `COc1ccc(C(=O)/C=C/c2ccc(OCc3ccccc3)cc2)cc1CSCC(=O)O`, the inhibition is 11.7% (inactive).

For the compound `COc1ccc(CCC(=O)OCC(=O)c2ccc[nH]2)cc1OC`, the inhibition is 1.46% (inactive).

As for `CSc1nccn1CC(=O)Nc1ccc(F)cc1`, the inhibition was -6.45% (inactive).

Turning to `CCc1ccccc1NC(=O)NC1CC2CCC(C1)N2Cc1ccco1` (stereo not given), the inhibition is -3.12% (inactive).

On to `CCCCCCC(=O)O`, for which the inhibition was -2.09% (inactive).

Turning to `CCCC(N)CCCCCC(=O)O` (stereo not given), the inhibition was -9.35% (inactive).

For the compound `CCNc1nc(NCC)n2c(SCC(=O)NC34CC5CC(CC(C5)C3)C4)nnc2n1`, the inhibition is -8.01% (inactive).

Regarding `Cn1c(C(C#N)C(=O)c2sc3ccccc3c2Cl)nc2ccccc21` (stereo not given), the inhibition was -3.45% (inactive).

With `CCCCn1c(N)c(-c2nc3ccccc3s2)c2c([N+](=O)[O-])nn(CC)c(=O)c21`, the inhibition was -3.23% (inactive).

Regarding `O=[N+]([O-])c1ccc(CC(Cl)c2ccccn2)cc1` (stereo not given), the inhibition is 0.78% (inactive).

For `Cc1nc([N+](=O)[O-])c(Sc2nc3ccccc3n2C)n1Cc1ccccc1`, the inhibition was 11.5% (inactive).

Consider `CCCCCn1c(N)c(-c2nc3ccccc3s2)c2c([N+](=O)[O-])nn(CC)c(=O)c21`, for which the inhibition is -4.79% (inactive).

Regarding `CCCCn1c(N)c(-c2nc3ccccc3o2)c2c([N+](=O)[O-])nn(CC)c(=O)c21`, the inhibition was -0.74% (inactive).

In the case of `CCCn1nc([N+](=O)[O-])c(C(C#N)c2nc3ccccc3s2)c(Cl)c1=O` (stereo not given), the inhibition is 27.6% (inactive).

`N#CC(c1ccccn1)c1ncc(C(F)(F)F)cc1Cl` (stereo not given): the inhibition was -2.95% (inactive).

Regarding `COc1ccc(/C=C(\C#N)C(=O)OCC(=O)N2CC(C)OC(C)C2)cc1` (stereo not given), the inhibition was -2.3% (inactive).

On to `O=C(CCCOc1ccc(Cl)cc1Cl)N/N=C/c1ccccc1`, for which the inhibition was -4.44% (inactive).

For `CCCCCCCC(=O)N1c2ccccc2NC(=O)C1CC(=O)Nc1ccc(C(=O)O)cc1` (stereo not given), the inhibition is 8.1% (inactive).

On to `Cc1ccccc1NS(=O)(=O)c1ccc(C(=O)N2CCCC(C(F)(F)F)C2)cc1` (stereo not given), for which the inhibition is 0.73% (inactive).

Turning to `COc1cc(OC)cc(C(=O)NC2CCSC2=O)c1` (stereo not given), the inhibition was 2.06% (inactive). Further, where the note is “measured here: pilot screen replicate inhibition”, the inhibition is -3.04%.

Regarding `CCc1c(C)c2nncn2[nH]c1=O`, the inhibition was -3.9% (inactive).

As to `CCOc1ccc(NC(=O)CN(C)C(=O)C2CC(=O)N(c3ccc4c(c3)OCCO4)C2)cc1OCC` (stereo not given), the inhibition is 5.04% (inactive).

In the case of `CC(C)Cn1c(SCC(=O)N2CC(=O)Nc3ccccc32)nc2ccccc21`, the inhibition was -0.64% (inactive).

On to `CC(=O)OCC1CCCC2=C(C)C(=O)CCC21COC(C)=O` (stereo not given), for which the inhibition was 3.29% (inactive).

Turning to `Cc1ccccc1NC(=O)NC1(C(=O)N2CCOCC2)CCCCC1`, the inhibition was -3.7% (inactive).

As to `COc1ccc(CCn2c(=O)c3cccnc3n(Cc3ccc([N+](=O)[O-])cc3)c2=O)cc1OC`, the inhibition was -7.08% (inactive).

In the case of `CCS(=O)(=O)c1ccc(O)c(NC(=O)CCCC(=O)O)c1`, the inhibition is 12.2% (inactive).

With `CCCCCC(=O)Nc1cc(S(=O)(=O)N2CCCCC2)ccc1N1CCCCC1`, the inhibition is -6.48% (inactive).

Turning to `Cc1ccc(N2CC(C(=O)OCc3nc(N)nc(Nc4ccccc4C)n3)CC2=O)cc1` (stereo not given), the inhibition was 2.96% (inactive).

For the compound `CCCCC/C=C/C1=CC(=O)C[C@H](c2ccc(OC)cc2)C1`, the inhibition was -0.8% (inactive).

Take `CC(C)C(NC(=O)C1CCC(C(C)(C)C)CC1)C(=O)NCCc1ccc(S(N)(=O)=O)cc1` (stereo not given): the inhibition is 9.25% (inactive).

For the compound `O=C(O)c1cccc(CN2C(=O)S/C(=C/c3ccccc3[N+](=O)[O-])C2=O)c1`, the inhibition is 28.5% (inactive).

Consider `O=C(/C=C/c1cccc([N+](=O)[O-])c1)NCCN1C(=O)S/C(=C\c2ccc(F)cc2)C1=O`, for which the inhibition is 5.26% (inactive).

On to `CCCCNC(C(=O)Nc1ccc([N+](=O)[O-])cc1Br)c1ccccc1` (stereo not given), for which the inhibition is 1.47% (inactive).

With `COc1ccc(C(=O)N2CCC(C(=O)Nc3ccc4c(c3)OCO4)CC2)cc1`, the inhibition is -4.42% (inactive).

For `O=C(NCc1ccc(F)cc1)C(=O)NCC1OCCN1S(=O)(=O)c1cc(F)ccc1F` (stereo not given), the inhibition was 6.59% (inactive).

On to `Cc1ccc([N+](=O)[O-])cc1NC(=O)C(C)NS(=O)(=O)c1ccc(F)cc1` (stereo not given), for which the inhibition is 2.19% (inactive).

Consider `COc1ccc(NC(=O)CCCc2nc3ccccc3c(=O)[nH]2)cc1Cl`, for which the inhibition was 6.22% (inactive).

`COC(=O)CCC(=O)OC1(C)C(=O)C=C2C=C(C3CC3)N(CCCOC(C)C)C=C2C1=O` (stereo not given): the inhibition is 7.22% (inactive).

With `COC(=O)CCC(=O)OC1(C)C(=O)C=C2C=C(C3CC3)N(Cc3ccc(OC)cc3)C=C2C1=O` (stereo not given), the inhibition is 17.3% (inactive).

For `COC(=O)CCC(=O)OC1(C)C(=O)C2=CN(Cc3ccc(OC)cc3)C(c3ccc(OC)cc3)=CC2=C(Br)C1=O` (stereo not given), the inhibition was 17.2% (inactive).

As for `COC(=O)CCC(=O)OC1(C)C(=O)C=C2C=C(C3CC3)N(C3CCCCC3)C=C2C1=O` (stereo not given), the inhibition was 12.7% (inactive).

With `COC(=O)CCC(=O)OC1(C)C(=O)C2=CN(CCc3c[nH]c4ccccc34)C(c3ccc(OC)cc3)=CC2=C(Br)C1=O` (stereo not given), the inhibition is -2.45% (inactive).

`CCN(CC)CCCN1C=C2C(=O)C(C)(OC(=O)CCC(=O)OC)C(=O)C(Br)=C2C=C1c1ccc(OC)cc1` (stereo not given): the inhibition is 8.8% (inactive).

For `COC(=O)CCC(=O)OC1(C)C(=O)C=C2C=C(C3CC3)N(CC3CC3)C=C2C1=O` (stereo not given), the inhibition was 9.84% (inactive).

Turning to `COC(=O)CCC(=O)OC1(C)C(=O)C=C2C=C(C3CC3)N(C3CCCC3)C=C2C1=O` (stereo not given), the inhibition was 12.8% (inactive).

On to `N#Cc1ccc(CN2CCN(C(=O)CCNS(=O)(=O)c3ccc(F)c(F)c3)CC2)cc1`, for which the inhibition was -7.08% (inactive).

`O=C(CSc1ccc2c(c1)OCCO2)NCC1CCCO1` (stereo not given): the inhibition is -10.5% (inactive).

`O=c1c(-c2ccccc2)c(O)c2c(n1-c1ccccc1)CCCC2`: the inhibition is -3.21% (inactive).

Consider `O=C(O)c1ccc(-c2ccco2)n1Cc1ccccc1`, for which the inhibition was 4.75% (inactive).

With `O=C(CN1CCN(Cc2ccc(F)cc2)CC1)Nc1ccccc1F`, the inhibition is 1.36% (inactive).

For `CCN(C(=O)CSc1nc2ccccc2c(=O)n1CCOC)C1CCS(=O)(=O)C1` (stereo not given), the inhibition is 1.48% (inactive).

For `CC(C)c1cccc(-c2ccc3c(c2)S(=O)(=O)c2cccc(C(=O)NC4CCCC4)c2C3=O)c1`, the inhibition was -4.92% (inactive).

In the case of `CC(C)c1cccc(-c2ccc3c(c2)S(=O)(=O)c2cccc(C(=O)NCc4ccccc4)c2C3=O)c1`, the inhibition is -6.42% (inactive).

Turning to `O=C1c2ccc(-c3ccc(F)cc3OCc3ccccc3)cc2S(=O)(=O)c2cccc(C(=O)N3CCCC3)c21`, the inhibition was 8% (inactive).

As to `COc1ccc(NC(=O)c2cccc3c2C(=O)c2ccc(-c4ccc(F)cc4OCc4ccccc4)cc2S3(=O)=O)cc1`, the inhibition was -0.7% (inactive).

Consider `O=C(OCCN1CCCCC1)c1ccccc1Cl`, for which the inhibition was 7.44% (inactive).

Take `CN(CC(=O)Nc1cccc(F)c1)CC(=O)N1CCCCC1`: the inhibition is 6.98% (inactive).

On to `COc1ccc(CN2CC(C(=O)NCCC(C)C)CC2=O)cc1` (stereo not given), for which the inhibition was 6.67% (inactive).

Consider `CC(C)(C)C(=O)NCCCc1ccccc1`, for which the inhibition was -0.68% (inactive).

With `COc1cc(/C=C2\C(=O)NN(c3ccc(C)cc3)C2=O)cc([N+](=O)[O-])c1O`, the inhibition was 17.9% (inactive).

For `CCOc1cc(/C=C2\NC(=O)NC2=O)cc([N+](=O)[O-])c1O`, the inhibition was 71.9% (inactive).

As to `CCOc1cc(/C=C2/NC(=O)NC2=O)cc([N+](=O)[O-])c1O`, the inhibition was 22.9% (inactive).

Regarding `COc1cc(/C=C2/C(=O)NN(c3ccc(Cl)cc3)C2=O)ccc1OC(=O)c1ccco1`, the inhibition is 15.2% (inactive).

On to `COc1cc(/C=C2/C(=O)NN(c3cccc(F)c3)C2=O)ccc1OC(=O)c1ccco1`, for which the inhibition is 23% (inactive).

For the compound `COc1cc(/C=C2\C(=N)N3N=C(S(C)(=O)=O)SC3=NC2=O)ccc1OC(=O)c1ccco1`, the inhibition was -59.7% (inactive).

With `CCOc1cc(/C=C2/C(=O)N(c3ccccc3)N=C2C)ccc1OC(=O)c1ccco1`, the inhibition was 19.1% (inactive).

With `COc1cc(/C=C2\C(=O)NN(c3ccccc3)C2=O)cc([N+](=O)[O-])c1O`, the inhibition was 26.6% (inactive).

As usually defined, the inhibition is the change of the read-out against control, counted positive when it falls.
